Holding throughout (test): DAPPL (digital affinity profiling via proximity ligation, sequencing); 10 mM Tris-HCl pH 7.5, 50 mM NaCl, 1 mM DTT, 4% glycerol, room temperature, 30 min; GST-TFs on glutathione beads, 16-mer random dsDNA library, 0.1% formaldehyde crosslink after washing; high values mean tight binding
One assay addresses ETV5 (Homo sapiens, UniProt P41161 1-510). The following applies: protein: recombinant; tags: N-terminal GST; dsDNA, one strand shown. The method in brief:
(§1)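 Binding signal is each hexamer's read frequency for a factor divided by its frequency in the tag-only sample. The factors were GST-fused human transcription factors from yeast, captured on glutathione beads, DNA-barcoded and pooled with that sample. Pools were incubated with 200 nmole of a random double-stranded 16-mer DNA library in Tris/NaCl/DTT/glycerol buffer at room temperature for 30 min, then washed, crosslinked with 0.1% formaldehyde, proximity-ligated with BsaI/T4 ligase (1 h, 37 °C), PCR-amplified and sequenced on an Illumina NextSeq500.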

The next assay concerns the target HSF1 (Homo sapiens, UniProt Q00613 1-529). As to conditions: protein: recombinant; tags: N-terminal GST; chain copies: 3; dsDNA, one strand shown. The method in brief: as §1
In the next assay the target is T1, SPIC (Homo sapiens, UniProt Q8N5J4 1-248).
T1 sequence: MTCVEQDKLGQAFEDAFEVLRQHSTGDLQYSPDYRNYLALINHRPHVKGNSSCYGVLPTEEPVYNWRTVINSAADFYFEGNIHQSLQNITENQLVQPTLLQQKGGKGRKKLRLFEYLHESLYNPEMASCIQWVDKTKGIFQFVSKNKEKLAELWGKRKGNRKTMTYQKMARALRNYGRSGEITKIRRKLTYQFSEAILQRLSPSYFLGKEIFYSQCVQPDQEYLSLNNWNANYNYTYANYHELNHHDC
The following applies: protein: recombinant; tags: N-terminal GST; dsDNA, one strand shown. The method in brief: as §1

The target of another assay is ELF4 (Homo sapiens, UniProt Q99607 1-663). The following applies: protein: recombinant; tags: N-terminal GST; dsDNA, one strand shown. The procedure, abridged:
as §1

In the next assay the target is T2, ELK4 (Homo sapiens, UniProt P28324-2 1-405).
T2 sequence: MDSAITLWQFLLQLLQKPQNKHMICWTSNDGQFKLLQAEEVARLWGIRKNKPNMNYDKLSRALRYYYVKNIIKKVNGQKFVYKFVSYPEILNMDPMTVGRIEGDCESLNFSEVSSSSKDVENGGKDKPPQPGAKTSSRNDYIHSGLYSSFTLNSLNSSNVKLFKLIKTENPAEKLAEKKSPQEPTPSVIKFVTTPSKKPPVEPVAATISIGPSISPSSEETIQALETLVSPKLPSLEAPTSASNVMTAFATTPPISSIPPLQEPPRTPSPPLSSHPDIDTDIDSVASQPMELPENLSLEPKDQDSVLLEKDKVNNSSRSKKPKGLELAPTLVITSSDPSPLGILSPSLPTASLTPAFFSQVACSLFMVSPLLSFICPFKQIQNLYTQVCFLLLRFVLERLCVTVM
As to conditions: protein: recombinant; tags: N-terminal GST; dsDNA, one strand shown. The procedure, abridged:
as §1

The next assay has as its target T3, ELF3 (Homo sapiens, UniProt P78545 1-371).
T3 sequence: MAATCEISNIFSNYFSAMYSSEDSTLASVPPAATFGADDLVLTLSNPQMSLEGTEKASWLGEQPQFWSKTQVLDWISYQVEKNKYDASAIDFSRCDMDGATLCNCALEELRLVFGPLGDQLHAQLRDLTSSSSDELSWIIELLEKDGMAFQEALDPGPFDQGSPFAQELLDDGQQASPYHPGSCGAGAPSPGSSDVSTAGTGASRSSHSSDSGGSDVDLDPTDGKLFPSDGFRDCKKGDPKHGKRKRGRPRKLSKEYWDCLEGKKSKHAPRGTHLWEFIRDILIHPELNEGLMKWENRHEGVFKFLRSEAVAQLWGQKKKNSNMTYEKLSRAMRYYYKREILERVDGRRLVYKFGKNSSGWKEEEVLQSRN
As to conditions: protein: recombinant; tags: N-terminal GST; dsDNA, one strand shown. The method in brief: as §1

A further assay has as its target CRX (Homo sapiens, UniProt O43186 1-299). As to conditions: protein: recombinant; tags: N-terminal GST; dsDNA, one strand shown. The method in brief:
as §1

Another assay addresses T4, ETV2 (Homo sapiens, UniProt O00321 1-342).
T4 sequence: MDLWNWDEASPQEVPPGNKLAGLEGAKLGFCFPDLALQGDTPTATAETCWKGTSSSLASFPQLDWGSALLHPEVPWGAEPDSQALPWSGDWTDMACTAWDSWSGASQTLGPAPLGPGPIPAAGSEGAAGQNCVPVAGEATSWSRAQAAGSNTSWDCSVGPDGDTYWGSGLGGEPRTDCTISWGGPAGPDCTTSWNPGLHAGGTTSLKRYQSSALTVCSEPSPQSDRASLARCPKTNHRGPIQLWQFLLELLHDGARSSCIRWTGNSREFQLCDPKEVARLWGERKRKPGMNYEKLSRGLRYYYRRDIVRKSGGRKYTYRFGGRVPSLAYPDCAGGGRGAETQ
The following applies: protein: recombinant; tags: N-terminal GST; dsDNA, one strand shown. The procedure, abridged:
as §1

The next assay concerns the target ETV1 (Homo sapiens, UniProt P50549 1-477). As to conditions: protein: recombinant; tags: N-terminal GST; dsDNA, one strand shown. The method in brief:
as §1

The target in a further assay is T5, FEV (Homo sapiens, UniProt Q99581 1-238).
T5 sequence: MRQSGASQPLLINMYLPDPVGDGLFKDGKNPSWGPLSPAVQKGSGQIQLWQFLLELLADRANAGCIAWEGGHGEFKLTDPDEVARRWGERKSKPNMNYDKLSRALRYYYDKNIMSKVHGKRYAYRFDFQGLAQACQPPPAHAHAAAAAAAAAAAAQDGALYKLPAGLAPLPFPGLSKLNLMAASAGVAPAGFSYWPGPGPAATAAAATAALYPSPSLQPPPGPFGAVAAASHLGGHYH
As to conditions: protein: recombinant; tags: N-terminal GST; dsDNA, one strand shown. The method in brief: as §1

Among the data in PMC7862700, “An all-to-all approach to the identification of sequence-specific readers for epigenetic DNA modifications on cytosine” are binding signal values, retold here.

ETV1, sequence (P50549 whole entry): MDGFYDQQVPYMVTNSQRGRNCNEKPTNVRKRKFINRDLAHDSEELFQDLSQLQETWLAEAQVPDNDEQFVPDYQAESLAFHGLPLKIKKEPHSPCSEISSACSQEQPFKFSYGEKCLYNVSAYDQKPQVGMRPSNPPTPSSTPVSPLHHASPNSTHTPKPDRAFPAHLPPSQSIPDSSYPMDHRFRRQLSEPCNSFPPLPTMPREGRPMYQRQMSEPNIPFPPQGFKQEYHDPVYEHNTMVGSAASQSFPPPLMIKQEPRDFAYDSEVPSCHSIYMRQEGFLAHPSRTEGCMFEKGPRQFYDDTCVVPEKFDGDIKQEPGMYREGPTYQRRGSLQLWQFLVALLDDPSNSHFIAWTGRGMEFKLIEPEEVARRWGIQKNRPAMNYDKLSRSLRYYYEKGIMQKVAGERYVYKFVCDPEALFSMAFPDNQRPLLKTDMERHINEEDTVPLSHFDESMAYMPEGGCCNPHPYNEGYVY
ETV5, sequence (P41161 whole entry, the tested form may be a part): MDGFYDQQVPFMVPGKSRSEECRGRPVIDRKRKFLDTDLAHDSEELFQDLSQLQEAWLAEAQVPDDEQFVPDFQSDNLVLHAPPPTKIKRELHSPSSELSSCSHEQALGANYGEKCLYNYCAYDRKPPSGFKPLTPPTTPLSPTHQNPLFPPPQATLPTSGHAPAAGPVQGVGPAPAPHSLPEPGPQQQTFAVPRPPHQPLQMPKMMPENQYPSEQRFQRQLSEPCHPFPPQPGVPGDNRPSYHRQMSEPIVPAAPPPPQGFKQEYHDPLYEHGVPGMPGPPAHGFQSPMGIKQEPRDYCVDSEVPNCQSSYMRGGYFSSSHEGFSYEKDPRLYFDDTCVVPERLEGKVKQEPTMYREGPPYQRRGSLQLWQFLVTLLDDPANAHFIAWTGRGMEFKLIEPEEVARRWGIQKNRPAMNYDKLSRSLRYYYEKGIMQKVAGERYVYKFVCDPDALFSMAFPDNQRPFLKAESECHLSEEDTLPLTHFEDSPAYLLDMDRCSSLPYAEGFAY
ELF4, sequence (Q99607 whole entry): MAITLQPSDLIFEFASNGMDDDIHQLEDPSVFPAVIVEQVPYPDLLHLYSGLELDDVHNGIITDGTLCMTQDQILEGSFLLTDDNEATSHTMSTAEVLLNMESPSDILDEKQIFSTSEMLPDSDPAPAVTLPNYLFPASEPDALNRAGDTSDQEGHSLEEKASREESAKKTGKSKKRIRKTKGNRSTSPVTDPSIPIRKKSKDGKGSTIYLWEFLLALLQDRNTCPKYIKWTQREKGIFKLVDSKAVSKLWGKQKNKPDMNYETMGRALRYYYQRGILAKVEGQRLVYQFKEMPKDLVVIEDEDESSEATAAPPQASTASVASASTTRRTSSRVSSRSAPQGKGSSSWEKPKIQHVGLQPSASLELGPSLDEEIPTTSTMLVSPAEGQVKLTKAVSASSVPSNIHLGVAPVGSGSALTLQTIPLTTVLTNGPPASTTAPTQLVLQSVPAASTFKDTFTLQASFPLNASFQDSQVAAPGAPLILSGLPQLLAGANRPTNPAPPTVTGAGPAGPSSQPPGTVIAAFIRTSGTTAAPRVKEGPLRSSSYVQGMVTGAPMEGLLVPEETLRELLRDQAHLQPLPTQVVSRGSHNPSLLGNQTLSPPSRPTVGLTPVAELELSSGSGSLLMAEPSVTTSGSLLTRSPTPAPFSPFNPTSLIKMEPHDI
HSF1, sequence (Q00613 whole entry): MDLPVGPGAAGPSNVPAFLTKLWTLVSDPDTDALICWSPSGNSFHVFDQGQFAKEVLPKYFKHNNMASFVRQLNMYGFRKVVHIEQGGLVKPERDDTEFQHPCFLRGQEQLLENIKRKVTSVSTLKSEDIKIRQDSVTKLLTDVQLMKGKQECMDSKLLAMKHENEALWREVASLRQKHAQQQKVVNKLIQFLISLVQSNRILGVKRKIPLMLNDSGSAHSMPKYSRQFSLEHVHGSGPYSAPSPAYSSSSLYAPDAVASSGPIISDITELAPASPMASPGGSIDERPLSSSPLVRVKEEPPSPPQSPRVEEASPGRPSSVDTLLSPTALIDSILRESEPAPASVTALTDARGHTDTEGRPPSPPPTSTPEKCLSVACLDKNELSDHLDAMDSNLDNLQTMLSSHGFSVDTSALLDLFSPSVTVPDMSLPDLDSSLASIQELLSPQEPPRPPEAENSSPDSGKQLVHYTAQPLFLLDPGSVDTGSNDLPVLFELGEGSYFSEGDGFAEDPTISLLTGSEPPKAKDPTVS
CRX, sequence (O43186 whole entry): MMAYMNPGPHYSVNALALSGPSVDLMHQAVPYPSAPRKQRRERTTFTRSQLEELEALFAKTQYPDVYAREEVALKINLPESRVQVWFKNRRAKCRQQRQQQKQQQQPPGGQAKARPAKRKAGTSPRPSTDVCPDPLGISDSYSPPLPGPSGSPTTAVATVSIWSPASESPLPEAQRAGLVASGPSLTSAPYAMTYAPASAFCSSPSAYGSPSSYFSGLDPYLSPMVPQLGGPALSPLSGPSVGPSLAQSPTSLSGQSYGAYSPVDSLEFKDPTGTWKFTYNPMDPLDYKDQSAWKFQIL

For the sequence ATGAAG, the binding signal was 1.01 fold enrichment (6-mer frequency, TF over GST control) with ETV5; 1.07 fold enrichment (6-mer frequency, TF over GST control) with HSF1; 1.14 fold enrichment (6-mer frequency, TF over GST control) with SPIC; 1.08 fold enrichment (6-mer frequency, TF over GST control) in the assay with ELF4; 1.17 fold enrichment (6-mer frequency, TF over GST control) in the assay with ELK4; 1.02 fold enrichment (6-mer frequency, TF over GST control) in the assay with ELF3. Further, in the assay with CRX, the binding signal was 1.04 fold enrichment (6-mer frequency, TF over GST control).

Turning to TTTAGT, the binding signal with ETV5 is 1.04 fold enrichment (6-mer frequency, TF over GST control); with HSF1, 1.2 fold enrichment (6-mer frequency, TF over GST control); in the assay with SPIC, 1.15 fold enrichment (6-mer frequency, TF over GST control); with ELF4 it was 1.04 fold enrichment (6-mer frequency, TF over GST control); in the assay with ETV2, 1.23 fold enrichment (6-mer frequency, TF over GST control); with ELF3, 1.04 fold enrichment (6-mer frequency, TF over GST control). For the same sequence, in the assay with CRX, the binding signal was 1.55 fold enrichment (6-mer frequency, TF over GST control).

For GATAAT, the binding signal with ETV5 is 1.05 fold enrichment (6-mer frequency, TF over GST control); in the assay with HSF1, 1.98 fold enrichment (6-mer frequency, TF over GST control); with SPIC, 1.27 fold enrichment (6-mer frequency, TF over GST control); in the assay with ELF4, 1.1 fold enrichment (6-mer frequency, TF over GST control); with ELK4, 1.09 fold enrichment (6-mer frequency, TF over GST control); in the assay with CRX, 2.88 fold enrichment (6-mer frequency, TF over GST control). The binding signal with ETV1 is 1.14 fold enrichment (6-mer frequency, TF over GST control).

Turning to TAACTC, the binding signal with FEV was 1.1 fold enrichment (6-mer frequency, TF over GST control); with ETV5, 1.21 fold enrichment (6-mer frequency, TF over GST control); in the assay with HSF1, 1.34 fold enrichment (6-mer frequency, TF over GST control); with SPIC, 1.25 fold enrichment (6-mer frequency, TF over GST control); with ELF4, 1.29 fold enrichment (6-mer frequency, TF over GST control); with ELK4, 1.34 fold enrichment (6-mer frequency, TF over GST control). The binding signal in the assay with CRX was 1.58 fold enrichment (6-mer frequency, TF over GST control); with ETV1, 1.23 fold enrichment (6-mer frequency, TF over GST control).

Turning to CTATCG, the binding signal was 1.01 fold enrichment (6-mer frequency, TF over GST control) with FEV; 1.06 fold enrichment (6-mer frequency, TF over GST control) in the assay with ETV5; 1.17 fold enrichment (6-mer frequency, TF over GST control) with HSF1; 1.04 fold enrichment (6-mer frequency, TF over GST control) in the assay with SPIC; 1.15 fold enrichment (6-mer frequency, TF over GST control) with ELF4; 1.09 fold enrichment (6-mer frequency, TF over GST control) in the assay with ELK4. For the same sequence, the binding signal is 1.22 fold enrichment (6-mer frequency, TF over GST control) in the assay with ELF3; 1.08 fold enrichment (6-mer frequency, TF over GST control) in the assay with CRX; 1.13 fold enrichment (6-mer frequency, TF over GST control) with ETV1.

For TCCCAA, the binding signal with FEV was 1.17 fold enrichment (6-mer frequency, TF over GST control); with ETV5 it was 1.2 fold enrichment (6-mer frequency, TF over GST control); in the assay with HSF1 it was 1.11 fold enrichment (6-mer frequency, TF over GST control); with SPIC, 1.17 fold enrichment (6-mer frequency, TF over GST control); in the assay with ELF4, 1.24 fold enrichment (6-mer frequency, TF over GST control); with ELK4, 1.09 fold enrichment (6-mer frequency, TF over GST control). Besides, the binding signal is 1.16 fold enrichment (6-mer frequency, TF over GST control) with ELF3; 1.23 fold enrichment (6-mer frequency, TF over GST control) in the assay with CRX; 1.2 fold enrichment (6-mer frequency, TF over GST control) with ETV1.

For the sequence TCATGA, the binding signal with ETV5 was 1.08 fold enrichment (6-mer frequency, TF over GST control); with HSF1 it was 1.06 fold enrichment (6-mer frequency, TF over GST control); in the assay with SPIC, 1.07 fold enrichment (6-mer frequency, TF over GST control); with ELF4 it was 1.06 fold enrichment (6-mer frequency, TF over GST control); with ELK4, 1.03 fold enrichment (6-mer frequency, TF over GST control); with ELF3, 1 fold enrichment (6-mer frequency, TF over GST control). For the same sequence, the binding signal is 1.07 fold enrichment (6-mer frequency, TF over GST control) with CRX and 1.14 fold enrichment (6-mer frequency, TF over GST control) with ETV1.

With CTTGGC, the binding signal is 1.24 fold enrichment (6-mer frequency, TF over GST control) with FEV; 1.1 fold enrichment (6-mer frequency, TF over GST control) with ETV5; 1.03 fold enrichment (6-mer frequency, TF over GST control) with HSF1; 1.14 fold enrichment (6-mer frequency, TF over GST control) in the assay with SPIC; 1.21 fold enrichment (6-mer frequency, TF over GST control) with ELF4; 1.42 fold enrichment (6-mer frequency, TF over GST control) in the assay with ELK4. Moreover, the binding signal with ELF3 is 1.19 fold enrichment (6-mer frequency, TF over GST control); in the assay with CRX, 1.03 fold enrichment (6-mer frequency, TF over GST control); with ETV1, 1.15 fold enrichment (6-mer frequency, TF over GST control).
